Screening results deposited in PubChem BioAssay by several laboratories.
LGR2 inh = inhibitors of bursicon-induced LGR2 CRE-luciferase signal, primary screen, cell-based, HEK293, CRE-luciferase reporter, bursicon stimulation; 0.35% of 380,000 active; inhibition, % at 9.99 µM; bursicon-stimulated, 4 h; Drosophila bursicon receptor LGR2 (rickets);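 active means drop in luminescence signal, shown as inhibition above about 50% in the replicate tests, limit read from the data, passing the limit was not always enough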;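 further: agonist challenge used bursicon conditioned medium at about half maximal strength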
EWS-Fli block = EWS/Fli-driven NR0B1 reporter inhibitors, primary screen, A673 cells, NR0B1 luciferase, luminescence, MLPCN library; viability-normalised; inhibition, % at 12.6 µM; 0.67% of 350,000 active;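 active means mean inhibition of at least 50% after viability correction, with every replicate also passing that limit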;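 further: firefly luciferase signal divided by Alamar Blue viability fluorescence both relative to DMSO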
PAX8 reporter = inhibitors of PAX8-driven TPO luciferase reporter, primary screen, RMG-I cells, single concentration; 1.2% of 360,000 active; inhibition, % at 12.6 µM; SteadyGlo, 24 h;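 active means mean replicate inhibition at least 60% with every replicate also reaching 60%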;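 further: luciferase light reporting Pax8 driven TPO promoter activity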
TROY NFkB inh = inhibitors of TROY-driven NF-kB signaling, primary screen, Q293 LMP1-TROYcd cells, NF-kB luciferase, uHTS; Q293 LMP1-TROYcd NF-kB luciferase reporter, 4 h; inhibition, % at 10 µM; 0.98% of 360,000 active;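 active means compounds whose plate-normalised and pattern-corrected inhibition of the luciferase reporter signal at the single screening dose is 50% or more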
TWEAK-Fn14 inh = inhibitors of TWEAK-Fn14 signaling, primary screen, luciferase reporter cells, uHTS. TWEAK-stimulated Fn14 reporter cells, luciferase luminescence, 8 h. inhibition, % at 10 µM. 2% of 360,000 active; in the data active means inhibition above about 50%
Of the large screens only hits and unclear results are named; the others gave an inactive call. Sampled rows, rich in hits. Any-hit rate of the full collection: about 2.8%.

C=C1C(C)C2C(Cc3ccccc3)NC(=O)C23OC(=O)/C=C/C(O)CCCC(C)C/C=C/C3C1O (centres undefined)	PAX8 reporter 93
CCC(c1nnnn1-c1ccc(OC)cc1)N1CCC(n2c(=O)[nH]c3ccccc32)CC1 (centres undefined)	none
CC[C@@]1(O)C(=O)OCc2c1cc1n(c2=O)Cc2cc3c(NC(=O)CN)cccc3nc2-1	EWS-Fli block 56, PAX8 reporter 99
CCCCn1nnnc1C(CCc1ccccc1)N1CCC(n2c(=O)[nH]c3ccccc32)CC1 (centres undefined)	LGR2 inh 106, PAX8 reporter 81
O=[N+]([O-])c1c(Cl)c(Cl)c(Cl)c(Cl)c1Cl	none
Nc1c(C(=O)NCCCc2ccccc2)c2nc3ccccc3nc2n1Cc1cccs1	none (no result: LGR2 inh, EWS-Fli block, PAX8 reporter)
Cc1cccc(S(=O)(=O)N2[C@@H]3Cn4c(ccc(-c5cccc(F)c5)c4=O)[C@H]2[C@@H](C(=O)O)[C@@H]3CO)c1	none (no result: TROY NFkB inh, TWEAK-Fn14 inh)
CCC1(OC(=O)CN)C(=O)OCc2c1cc1n(c2=O)Cc2cc3ccccc3nc2-1 (centres undefined)	LGR2 inh 96, TROY NFkB inh 69, TWEAK-Fn14 inh 82 (no result: EWS-Fli block, PAX8 reporter)
CCC(c1nnnn1Cc1ccccc1)N1CCC(n2c(=O)[nH]c3ccccc32)CC1 (centres undefined)	PAX8 reporter 88
COc1cc(/C=C(/C)[N+](=O)[O-])ccc1OCc1ccccc1Cl	TROY NFkB inh 56, TWEAK-Fn14 inh 73 (no result: LGR2 inh, EWS-Fli block, PAX8 reporter)
CN1C(=O)/C(=C/c2cccn2-c2ccc3ccccc3c2)C(=O)NC1=S	none (no result: LGR2 inh, EWS-Fli block, PAX8 reporter)
CC(C)n1c(O)c(C2c3cc(Cl)ccc3Oc3[nH]c(=O)n(C(C)C)c(=O)c32)c(=O)[nH]c1=O (centres undefined)	TWEAK-Fn14 inh 100 (no result: LGR2 inh, EWS-Fli block, PAX8 reporter)
N#Cc1ccc(-c2ccc([C@H]3[C@H](CO)N4CCCCN(C(=O)Cc5ccccc5)C[C@@H]34)cc2)cc1	none (no result: TROY NFkB inh, TWEAK-Fn14 inh)
O=Cc1cn(Cc2cccc([N+](=O)[O-])c2)c2ccccc12	LGR2 inh 87, TROY NFkB inh 68
Cc1cccc(N2C(=O)NC(=O)/C(=C\c3cnc(-c4ccccc4)nc3)C2=O)c1	none (no result: EWS-Fli block)
Cc1cc(C)cc(N2C(=O)NC(=O)/C(=C\c3cccn3-c3ccccc3)C2=O)c1	TWEAK-Fn14 inh 66
CCCCNC(=O)c1c(N)n(Cc2ccc3c(c2)OCO3)c2nc3ccccc3nc12	TROY NFkB inh 59, TWEAK-Fn14 inh 51 (no result: PAX8 reporter)
N#Cc1cccc(-c2ccc([C@@H]3[C@@H](CO)N4CCCCN(C(=O)Cc5ccncc5)C[C@H]34)cc2)c1	none (no result: EWS-Fli block, TROY NFkB inh, TWEAK-Fn14 inh)
CC=Cc1ccc2n(c1=O)C[C@@H]1[C@@H](CO)[C@H](C(=O)OC)[C@H]2N1C(=O)CC (mixture of isomers)	none (no result: PAX8 reporter, TROY NFkB inh, TWEAK-Fn14 inh)
CCCCCCC[n+]1ccc(-c2cc[n+](CCCCCCC)cc2)cc1	PAX8 reporter 86
CCCCn1c(NS(=O)(=O)c2ccc(C)cc2)c(C(=O)OCC)c2nc3ccccc3nc21	TROY NFkB inh 63, TWEAK-Fn14 inh 58
O=C(Cc1cccnc1)N1CCCCN2[C@H](CO)[C@H](c3ccc(C#CC4CCCC4)cc3)[C@H]2C1	none (no result: TROY NFkB inh, TWEAK-Fn14 inh)
Cc1cc(C)cc(N2C(=O)NC(=O)/C(=C\c3cccn3-c3ccc(Cl)cc3)C2=O)c1	TROY NFkB inh 53, TWEAK-Fn14 inh 103 (no result: LGR2 inh, EWS-Fli block, PAX8 reporter)
COc1cc(C=C2C(=O)NC(=O)NC2=O)ccc1OCc1ccc([N+](=O)[O-])cc1	none
Nc1cc(Cl)c2nonc2c1[N+](=O)[O-]	PAX8 reporter 76, TROY NFkB inh 70, TWEAK-Fn14 inh 58 (no result: EWS-Fli block)
CCCN1[C@@H]2Cn3c(ccc(-c4ccccc4)c3=O)[C@H]1[C@@H](C(=O)OC)[C@@H]2CO	none (no result: TROY NFkB inh, TWEAK-Fn14 inh)
C[C@@H]1CN([C@@H](C)CO)C(=O)CCCn2cc(nn2)CO[C@@H]1CN(C)C(=O)Oc1cccc2ccccc12	none (no result: PAX8 reporter, TROY NFkB inh, TWEAK-Fn14 inh)
O=C(Cc1ccccn1)N1CCCCN2[C@H](CO)[C@H](c3ccc(-c4ccccc4F)cc3)[C@@H]2C1	none (no result: TROY NFkB inh, TWEAK-Fn14 inh)
CCCCn1c(N)c(C(=O)NCc2cccs2)c2nc3ccccc3nc21	TROY NFkB inh 68 (no result: LGR2 inh, EWS-Fli block)
O=C(Cc1ccccc1)N1CC2(C1)[C@H](c1ccccc1)[C@H](CO)N2Cc1cccc(Cl)c1	none (no result: TROY NFkB inh, TWEAK-Fn14 inh)
COC(=O)[C@@H]1[C@@H](CO)[C@@H]2Cn3c(ccc(-c4ccccc4)c3=O)[C@H]1N2CC1CC1	none (no result: PAX8 reporter, TROY NFkB inh, TWEAK-Fn14 inh)
